# Active and inactive are the calls of the source.
# Columns and labels:
# [1] = small molecules captured by biotinylated probe aFSTL3 – biochemical, small-molecule microarray, fluorescence 635/667, stem cell growth factor project, primary screen (AID 1064); settings: higher = more signal;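 note: measures binding of the biotinylated anti-FSTL3 antibody to printed compounds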
# [2] = binders from COS7 lysate, DM2A8 probe, primary screen, torsin A project, cell lysate, small-molecule microarray, fluorescence 635/667 (AID 1065); settings: higher = more signal, COS7 lysate expressing mutant human TOR1A
# [3] = small molecules captured by biotinylated probe aFGF2 – biochemical, small-molecule microarray, fluorescence 635/667, stem cell growth factor project, primary screen (AID 1067); settings: higher = more signal;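 note: measures binding of biotinylated aFGF2 protein to printed compounds on slides; z-score merges feature fluorescence and signal-to-noise across triplicate slides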
# [4] = small molecules captured by biotinylated probe aFGF10 – biochemical, small-molecule microarray, fluorescence 635/667, stem cell growth factor project, primary screen (AID 1071); settings: higher = more signal;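 note: score merges 667 nm spot intensity and signal to noise from triplicate slides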
# [5] = target: Neurogenic locus notch homolog protein 2 (Homo sapiens) (UniProt Q04721); experiment: small molecules binding Notch2 protein – biochemical, small-molecule microarray, 635 nm fluorescence, stem cell growth factors, primary screen (AID 1073); settings: higher = more signal
# [6] = target: Pro-neuregulin-1, membrane-bound isoform (Homo sapiens) (UniProt Q02297); experiment: small molecules binding neuregulin-1 protein – biochemical, small-molecule microarray, fluorescence 635/667, psychiatric disease protein project, primary screen (AID 1075); settings: NRG1 binding, 635 nm fluorescence, higher = more signal;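 note: score combines 667 nm spot fluorescence with signal to noise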
# [7] = tested on: Neuregulin-1 EGF-like domain; experiment: small molecules binding NRG1 EGF domain – biochemical, small-molecule microarray, 635 nm fluorescence, primary screen (AID 1081); settings: higher = more signal;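 note: binding of the protein to compounds printed on small-molecule microarray slides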
# [8] = FRG1 expression reporter modulators in myotubes – cell-based, C2C12 myotubes, firefly/Renilla luciferase, luminescence, FRG1 inhibition for FSHD, primary screen (AID 1084); settings: FRG1 promoter luciferase, higher = more signal, called active from +8 up or from −8 down
# [9] = small molecules captured by biotinylated probe aFST – biochemical, small-molecule microarray, fluorescence 635/667, stem cell growth factor project, primary screen (AID 1086); settings: higher = more signal;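 note: score merges 667 nm fluorescence with signal-to-noise of each printed compound spot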
# [10] = binders of probe aHhip on microarray, primary screen, stem cell growth factor project, biochemical, small-molecule microarray, fluorescence 635/667 (AID 1087); settings: higher = more signal;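 note: score merges spot fluorescence at 667nm with spot signal to noise ratio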
# [11] = tested on: PRMT1 (protein arginine N-methyltransferase 1); experiment: small molecules binding arginine methyltransferase PRMT1 – biochemical, small-molecule microarray, 635 nm fluorescence, primary screen (AID 1088); settings: higher = more signal;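 note: binding of Prmt1 protein to compounds spotted on small-molecule microarray slides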
# [12] = growth effects on S. cerevisiae YJM789 – YJM789 clinical isolate, OD600, 24 h, basal, primary screen (AID 1089); settings: higher = more signal, called active from +8 up or from −8 down;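 note: growth of clinical yeast isolate S. cerevisiae YJM 789 seeded 1000 cells per well; test concentration not given here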
# [13] = S. pombe growth modifiers, basal conditions – strain 972, OD600, 24 h, no modulator, primary screen (AID 1090);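 note: basal condition with compound alone and no growth modifier present; test concentration not given here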; settings: S. pombe 972 growth, higher = more signal, called active from +8 up or from −8 down
# [14] = budding yeast growth modifiers under rapamycin – strain BY4716, OD600, 96 h, primary screen (AID 1091); note: test concentration not given here; settings: S. cerevisiae BY4716 + rapamycin, higher = more signal, called active from +8 up or from −8 down
# [15] = target: Torsin-1A-interacting protein 2 (Homo sapiens) (UniProt Q8NFQ8); experiment: small molecules binding lysate-expressed LULL1 – cell lysate, human LULL1 lysate, 635/667 nm fluorescence, primary screen (AID 1092); settings: small-molecule microarray, hLULL1 lysate binding, 635 nm fluorescence; higher = more signal;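 note: probe is lysate of COS7 cells overexpressing human LULL1; score merges per-feature 667 nm fluorescence with signal-to-noise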
# [16] = optical density change of DRC41 E. coli – strain DRC41, OD650, 24 h, E. coli filamentation project, primary screen (AID 1093);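 note: MC1000 strain lacking acrAB efflux and sulA so SOS filamentation is blocked; test concentration not given here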; settings: E. coli DRC41 growth, higher = more signal, called active from +8 up or from −8 down
# [17] = probe aLefty2 binding to arrayed compounds – biochemical, biotinylated probe, 635/667 nm fluorescence, primary screen (AID 1094); settings: small-molecule microarray, higher = more signal;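 note: score merges spot fluorescence near 667 nm with spot signal-to-noise ratio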
# [18] = tested on: Noggin (protein binding on small-molecule microarray); experiment: small molecules binding Noggin protein – biochemical, 635/667 nm fluorescence, primary screen (AID 1095); settings: 635 nm fluorescence, higher = more signal;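 note: score merges 667 nm feature fluorescence with signal to noise over triplicate slides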
# [19] = target: Neurogenic locus notch homolog protein 3 (Homo sapiens) (UniProt Q9UM47); experiment: small molecules binding NOTCH3 protein – biochemical, 635/667 nm fluorescence, primary screen (AID 1096); settings: small-molecule microarray, 635 nm fluorescence, higher = more signal
# [20] = probe aEGFR binding to arrayed compounds – biochemical, biotinylated probe, 635/667 nm fluorescence, primary screen (AID 1097); settings: small-molecule microarray, higher = more signal;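 note: probe is a biotinylated anti-EGFR antibody binding compounds printed on slides; score combines fluorescence near 667 nm and signal to noise of each spot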
# Sequence of Neurogenic locus notch homolog protein 3 (Homo sapiens) (Q9UM47 whole entry, looked up): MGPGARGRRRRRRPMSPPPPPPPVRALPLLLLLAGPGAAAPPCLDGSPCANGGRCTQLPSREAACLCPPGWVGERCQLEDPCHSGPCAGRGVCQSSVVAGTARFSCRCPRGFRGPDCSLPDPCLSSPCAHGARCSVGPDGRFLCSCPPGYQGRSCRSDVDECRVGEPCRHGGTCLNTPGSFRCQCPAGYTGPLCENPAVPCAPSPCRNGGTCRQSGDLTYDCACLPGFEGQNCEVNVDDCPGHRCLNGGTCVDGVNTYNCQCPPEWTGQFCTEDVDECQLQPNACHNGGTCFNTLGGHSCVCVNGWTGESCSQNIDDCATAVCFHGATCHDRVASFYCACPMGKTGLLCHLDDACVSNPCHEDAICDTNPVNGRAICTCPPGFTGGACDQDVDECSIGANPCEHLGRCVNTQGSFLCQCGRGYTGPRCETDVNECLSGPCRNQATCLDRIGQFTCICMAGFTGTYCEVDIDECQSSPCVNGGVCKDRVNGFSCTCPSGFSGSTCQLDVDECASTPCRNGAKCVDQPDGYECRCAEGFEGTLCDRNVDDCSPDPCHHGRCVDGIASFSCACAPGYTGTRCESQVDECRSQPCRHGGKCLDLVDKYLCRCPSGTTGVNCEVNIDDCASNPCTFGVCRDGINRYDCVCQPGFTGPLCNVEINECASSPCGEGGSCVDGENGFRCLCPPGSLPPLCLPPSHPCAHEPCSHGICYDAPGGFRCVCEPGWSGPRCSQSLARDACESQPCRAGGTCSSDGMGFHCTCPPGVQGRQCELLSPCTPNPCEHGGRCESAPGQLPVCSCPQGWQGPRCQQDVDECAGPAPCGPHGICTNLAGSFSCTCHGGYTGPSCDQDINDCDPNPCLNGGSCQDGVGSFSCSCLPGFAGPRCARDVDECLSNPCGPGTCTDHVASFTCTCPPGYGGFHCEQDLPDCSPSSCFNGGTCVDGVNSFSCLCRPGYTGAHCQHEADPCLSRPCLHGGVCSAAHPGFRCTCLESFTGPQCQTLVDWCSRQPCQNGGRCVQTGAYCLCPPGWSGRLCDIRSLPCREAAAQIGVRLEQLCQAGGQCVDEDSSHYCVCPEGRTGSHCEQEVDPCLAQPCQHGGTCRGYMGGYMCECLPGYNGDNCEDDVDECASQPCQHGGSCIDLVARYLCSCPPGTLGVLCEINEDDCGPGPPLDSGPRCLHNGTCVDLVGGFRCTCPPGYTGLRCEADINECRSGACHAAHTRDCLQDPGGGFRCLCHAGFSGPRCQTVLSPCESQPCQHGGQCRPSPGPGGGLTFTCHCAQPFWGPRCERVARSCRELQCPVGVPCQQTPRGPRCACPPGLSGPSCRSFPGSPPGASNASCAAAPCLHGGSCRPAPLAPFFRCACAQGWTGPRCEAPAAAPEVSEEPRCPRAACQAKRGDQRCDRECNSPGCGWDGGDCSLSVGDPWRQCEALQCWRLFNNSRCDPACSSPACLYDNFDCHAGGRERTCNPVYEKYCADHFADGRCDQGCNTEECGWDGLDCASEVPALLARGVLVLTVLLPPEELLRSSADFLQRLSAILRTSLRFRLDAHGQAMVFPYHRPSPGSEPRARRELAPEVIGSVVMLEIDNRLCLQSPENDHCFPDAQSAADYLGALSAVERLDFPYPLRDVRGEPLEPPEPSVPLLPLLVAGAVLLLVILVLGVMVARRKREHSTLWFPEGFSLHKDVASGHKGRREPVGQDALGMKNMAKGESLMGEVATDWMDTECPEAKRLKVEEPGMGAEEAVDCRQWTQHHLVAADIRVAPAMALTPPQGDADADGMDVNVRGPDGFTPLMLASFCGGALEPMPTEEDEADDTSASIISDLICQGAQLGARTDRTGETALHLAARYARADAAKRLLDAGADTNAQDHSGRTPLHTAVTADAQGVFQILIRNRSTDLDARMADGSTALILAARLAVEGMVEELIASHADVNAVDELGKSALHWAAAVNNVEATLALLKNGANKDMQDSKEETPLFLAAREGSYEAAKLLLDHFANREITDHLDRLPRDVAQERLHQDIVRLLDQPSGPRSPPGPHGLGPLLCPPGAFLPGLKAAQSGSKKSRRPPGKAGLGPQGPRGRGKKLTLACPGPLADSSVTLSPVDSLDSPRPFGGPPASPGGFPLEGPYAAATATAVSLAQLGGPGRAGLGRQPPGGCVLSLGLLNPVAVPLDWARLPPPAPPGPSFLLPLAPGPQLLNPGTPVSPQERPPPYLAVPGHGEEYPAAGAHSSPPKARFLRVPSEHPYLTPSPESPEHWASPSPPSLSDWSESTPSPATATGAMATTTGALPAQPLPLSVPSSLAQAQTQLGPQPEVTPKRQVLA
# Sequence of Neurogenic locus notch homolog protein 2 (Homo sapiens) (Q04721 whole entry, looked up, canonical isoform): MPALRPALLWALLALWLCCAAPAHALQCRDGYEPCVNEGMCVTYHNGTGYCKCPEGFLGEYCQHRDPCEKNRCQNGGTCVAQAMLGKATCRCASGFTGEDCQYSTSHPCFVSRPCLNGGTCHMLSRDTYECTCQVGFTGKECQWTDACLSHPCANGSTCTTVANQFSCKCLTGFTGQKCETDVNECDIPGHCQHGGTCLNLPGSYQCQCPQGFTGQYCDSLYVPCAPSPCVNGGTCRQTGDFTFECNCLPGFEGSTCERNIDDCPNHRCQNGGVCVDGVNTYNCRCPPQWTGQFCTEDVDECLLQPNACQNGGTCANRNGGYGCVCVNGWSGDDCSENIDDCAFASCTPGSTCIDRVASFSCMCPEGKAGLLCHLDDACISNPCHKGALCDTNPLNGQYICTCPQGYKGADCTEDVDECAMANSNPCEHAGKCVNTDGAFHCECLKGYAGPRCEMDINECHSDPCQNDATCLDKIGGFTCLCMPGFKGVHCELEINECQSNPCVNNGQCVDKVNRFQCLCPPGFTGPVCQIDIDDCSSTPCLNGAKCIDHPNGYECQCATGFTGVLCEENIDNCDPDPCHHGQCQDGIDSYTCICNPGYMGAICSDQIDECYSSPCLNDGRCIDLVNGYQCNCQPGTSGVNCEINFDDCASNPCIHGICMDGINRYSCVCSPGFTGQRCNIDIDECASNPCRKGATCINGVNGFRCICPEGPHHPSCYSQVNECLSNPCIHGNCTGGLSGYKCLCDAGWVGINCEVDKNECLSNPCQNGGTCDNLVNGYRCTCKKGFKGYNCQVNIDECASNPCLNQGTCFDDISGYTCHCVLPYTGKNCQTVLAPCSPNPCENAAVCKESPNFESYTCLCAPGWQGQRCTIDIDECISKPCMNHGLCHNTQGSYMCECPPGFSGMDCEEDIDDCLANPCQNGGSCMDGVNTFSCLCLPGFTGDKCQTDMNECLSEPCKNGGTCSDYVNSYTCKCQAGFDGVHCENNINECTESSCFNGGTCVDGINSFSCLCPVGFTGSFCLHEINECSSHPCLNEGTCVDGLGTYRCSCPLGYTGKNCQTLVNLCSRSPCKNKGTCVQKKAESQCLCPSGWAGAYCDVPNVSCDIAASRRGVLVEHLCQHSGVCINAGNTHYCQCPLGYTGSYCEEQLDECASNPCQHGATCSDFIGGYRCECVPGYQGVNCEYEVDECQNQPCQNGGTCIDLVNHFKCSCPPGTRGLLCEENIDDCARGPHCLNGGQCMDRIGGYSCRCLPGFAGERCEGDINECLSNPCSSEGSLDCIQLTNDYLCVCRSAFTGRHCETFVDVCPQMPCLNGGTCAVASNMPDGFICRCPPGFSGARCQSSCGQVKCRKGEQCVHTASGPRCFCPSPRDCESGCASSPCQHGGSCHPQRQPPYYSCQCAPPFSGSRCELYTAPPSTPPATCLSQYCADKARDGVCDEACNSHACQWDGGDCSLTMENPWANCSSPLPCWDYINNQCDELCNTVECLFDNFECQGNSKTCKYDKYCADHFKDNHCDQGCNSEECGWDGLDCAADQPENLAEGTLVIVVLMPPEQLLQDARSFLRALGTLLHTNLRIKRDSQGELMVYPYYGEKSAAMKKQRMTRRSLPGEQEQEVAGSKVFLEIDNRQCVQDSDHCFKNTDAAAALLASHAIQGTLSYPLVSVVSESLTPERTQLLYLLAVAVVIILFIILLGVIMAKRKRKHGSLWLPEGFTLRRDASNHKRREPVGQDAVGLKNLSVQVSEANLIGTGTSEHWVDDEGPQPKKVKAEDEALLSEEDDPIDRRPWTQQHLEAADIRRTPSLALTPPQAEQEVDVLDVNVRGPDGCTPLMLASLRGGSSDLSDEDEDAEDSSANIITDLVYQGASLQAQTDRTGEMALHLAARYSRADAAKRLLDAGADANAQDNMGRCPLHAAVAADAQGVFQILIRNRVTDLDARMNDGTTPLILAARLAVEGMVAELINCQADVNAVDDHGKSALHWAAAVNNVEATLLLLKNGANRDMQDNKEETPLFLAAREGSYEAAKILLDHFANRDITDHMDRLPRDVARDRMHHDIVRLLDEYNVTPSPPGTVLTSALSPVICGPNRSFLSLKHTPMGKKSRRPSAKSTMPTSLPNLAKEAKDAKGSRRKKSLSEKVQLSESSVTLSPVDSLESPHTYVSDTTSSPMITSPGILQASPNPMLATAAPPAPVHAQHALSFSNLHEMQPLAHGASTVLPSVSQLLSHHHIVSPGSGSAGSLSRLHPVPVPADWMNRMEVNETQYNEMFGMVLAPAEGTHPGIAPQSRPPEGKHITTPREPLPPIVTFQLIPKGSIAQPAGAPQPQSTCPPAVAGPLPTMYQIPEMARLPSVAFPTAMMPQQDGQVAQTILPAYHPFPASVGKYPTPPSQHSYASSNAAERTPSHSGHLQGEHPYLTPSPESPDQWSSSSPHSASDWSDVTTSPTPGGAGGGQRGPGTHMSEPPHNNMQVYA
Structure (SMILES),composite z-score [1],composite z-score [2],composite z-score [3],composite z-score [4],composite z-score [5],composite z-score [6],composite z-score [7],z-score [8],composite z-score [9],composite z-score [10],composite z-score [11],z-score [12],z-score [13],z-score [14],composite z-score [15],z-score [16],composite z-score [17],composite z-score [18],composite z-score [19],composite z-score [20]
Cc1ccc(S[C@]2(C(=O)NCCN3CCOCC3)CC(=O)N(C3CCCCC3)[C@@H]2c2ccc(CO)cc2)cc1,-0.0386,-0.439,-0.158,0.123,0.825,1,1.09,0.046 (inactive),0.283,-0.0645,1.05,-0.0801 (inactive),-0.134 (inactive),-0.942 (inactive),3.05,-0.114 (inactive),-0.072,0.218,0.404,-0.111
O=C1OCCC/C=C\[C@H]2OC34C=CCN(Cn5nnc6ccccc65)C(=O)[C@H]3N(CCCO)C(=O)[C@@H]4C12 (stereo not given in full),0.415,-0.652,-0.017,-1,-0.936,0.995,1.13,-0.126 (inactive),-1.28,-0.271,1.19,-0.57 (inactive),0.0555 (inactive),-0.264 (inactive),3.64,0.123 (inactive),-0.225,-0.9,-0.0127,-0.232
O=C1C2C=CC(C(O)C3CC=CCC3)N(n3cnnc3)C2C(=O)N1Cc1ccccc1 (stereo not given),0.61,0.43,-0.158,-1.03,-1.23,0.998,0.518,0.37 (inactive),-0.354,0.12,1.07,-0.504 (inactive),0.196 (inactive),0.0633 (inactive),1.09,-1.09 (inactive),-0.223,-1.05,-0.686,-0.314
O=C(NCCN1CCOCC1)[C@@H]1c2ccccc2C(=O)N(Cc2cc(F)cc(C(F)(F)F)c2)[C@H]1c1ccc(CO)cc1,-0.0058,1.09,-0.188,-0.71,-0.987,1.25,0.591,-0.0497 (inactive),-0.234,-0.199,1.54,-0.718 (inactive),-0.447 (inactive),-0.405 (inactive),3.05,-0.356 (inactive),-0.22,0.935,0.58,-0.149
C=CCOC(=O)[C@@H]1[C@H]2C(=O)O[C@H](c3ccccc3)[C@H](c3ccccc3)N2[C@H](c2ccc(OCCOC(=O)[C@H]3C[C@H]4C(=O)N[C@@H](CC(C)C)C(=O)N4[C@H]3c3cccc(OCCO)c3)cc2)[C@@]12C(=O)Nc1ccc(I)cc12,-0.187,0.83,-0.0232,0.81,0.809,0.71,1.27,1.6 (inactive),0.186,-0.0296,1.53,0.705 (inactive),0.492 (inactive),2.65 (inactive),2.66,0.147 (inactive),-0.0849,1.58,1.06,-0.0769
CC(C)(C)OC(=O)CC[C@]1(C(=O)NCC(O)CO)N=C(c2ccc(OCCCO)cc2)O[C@H]1c1ccccc1CN=[N+]=[N-] (stereo not given in full),1.32,2.46,0.314,0.922,1.68,2.09,0.722,2.4 (inactive),1.68,-0.0024,1.06,-0.624 (inactive),-0.867 (inactive),-0.859 (inactive),3.59,0.301 (inactive),0.716,0.27,1.08,0.61
C=C(COC)C(=O)CC[C@@H](OC(=O)c1ccccc1-c1ccccc1C(=O)O)c1ccc(CO)o1,-0.229,1.23,-0.0449,-0.177,0.187,0.982,1.36,-3.75 (inactive),-0.551,-0.0994,1.38,-24.5 (active),-20.5 (active),-4.45 (inactive),2.4,-0.177 (inactive),-0.215,1.63,0.314,-0.0512
CCCNC(=O)[C@@]1(c2ccc([N+](=O)[O-])cc2)CC(=O)N(CC23CC4CC(CC(C4)C2)C3)[C@@H]1c1ccc(CO)cc1I,0.188,0.388,-0.0644,0.0889,0.906,0.133,1.01,-2.05 (inactive),0.171,0.31,1.14,0.804 (inactive),1 (inactive),5.52 (inactive),1.53,0.136 (inactive),0.0962,0.367,0.243,0.141
C=CCN1C(=O)[C@]2(Cc3ccccc31)N=C(c1ccc(OCCCO)cc1)O[C@@H]2c1ccccc1,0.5,0.152,-0.062,0.439,1.6,0.904,1.2,-2.5 (inactive),0.961,0.0854,1.33,-2.2 (inactive),-4.05 (inactive),0.259 (inactive),2.76,-2.56 (inactive),0.235,0.555,0.923,0.0786
CCCCCN1CC=CC23O[C@@H]4C=CCCOC(=O)C4[C@H]2C(=O)N(CCCO)[C@@H]3C1=O (stereo not given in full),0.0241,-0.615,-0.186,0.0149,-0.755,-0.454,0.266,-0.482 (inactive),-0.108,-0.236,0.229,0.0103 (inactive),-1.3 (inactive),-0.506 (inactive),-0.651,2.22 (inactive),-0.257,-0.272,0.0424,-0.223
O=C(N1CCCCC1)[C@]1(CCS(=O)(=O)c2ccccc2)N=C(c2ccc(OCCCO)cc2)O[C@@H]1c1ccccc1,1.04,0.815,0.215,0.803,0.773,1.49,1.11,-1.79 (inactive),0.636,0.0623,1.56,-0.503 (inactive),-0.282 (inactive),5.25 (inactive),2.4,-0.643 (inactive),0.568,0.115,1.11,0.244

# From PubChem BioAssay
